Molecules are shown by their SMILES. About 83,000 compounds went through this panel and 20% of them were active in at least one assay; those are over-represented in the sample as a whole.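 Treatment: one concentration, 48 hours, 96-well format. Scoring: percent growth, with anything below 10 considered active.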 Values without a mark were called inactive. Activity calls are given as the source filed them.

Among the test systems are BT-549 breast; MDA-MB-435 melanoma; SW-620 colon; MCF7 breast; HCT-116 colon; HCC-2998 colon; KM12 colon.
Experiment in all cases: NCI-60 one-dose screen, 48 h (100 = growth as untreated, 0 = no growth, -100 = all killed)
Conditions in all cases: 10 µM

For the compound `C#Cc1ccc(-n2c(/C=C/c3ccc(O)cc3)nc3ncccc3c2=O)cc1`, the growth in the assay on BT-549 breast was 74.9%; in the assay on MDA-MB-435 melanoma, -45.5% (active); in the assay on SW-620 colon, 34.5%; in the assay with MCF7 breast, 10.5%; with HCT-116 colon it was 48.5%; with HCC-2998 colon, 93%.

With `O=C1/C(=C\c2ccccc2)CN(C(=O)c2ccccc2F)C/C1=C\c1ccccc1`, the growth in the assay with BT-549 breast is -24.6% (active); with MDA-MB-435 melanoma, -35.6% (active); in the assay with SW-620 colon, -71.7% (active); with MCF7 breast, -37.6% (active); in the assay with HCT-116 colon, -84.8% (active); in the assay on HCC-2998 colon, -84.1% (active).

Take `O=C1/C(=C\c2ccc(F)cc2)CN(C(=O)c2ccc([N+](=O)[O-])cc2)C/C1=C\c1ccc(F)cc1`: the growth is 5.36% (active) in the assay with BT-549 breast; -30% (active) in the assay on MDA-MB-435 melanoma; -58.4% (active) in the assay on SW-620 colon; -9.52% (active) with MCF7 breast; -72.7% (active) in the assay with HCT-116 colon; -79.1% (active) in the assay on HCC-2998 colon.

`COc1cccc(Cn2c(-c3nonc3N)nc3ccccc32)c1`: the growth was 47.9% with BT-549 breast; -73.9% (active) in the assay with MDA-MB-435 melanoma; 14.4% in the assay on SW-620 colon; 15.5% in the assay with MCF7 breast; 18.3% with HCT-116 colon; 23.7% in the assay on HCC-2998 colon.

In the case of `C#Cc1ccc(-n2c(/C=C/c3ccc4ccccc4c3)nc3ncccc3c2=O)cc1`, the growth with BT-549 breast is 52.4%; with MDA-MB-435 melanoma it was 12.8%; with SW-620 colon it was 19.2%; with MCF7 breast, 18.6%; in the assay with HCT-116 colon it was 21%.

Take `COc1ccc(/C=C2/CN(CCC#N)C/C(=C\c3ccc(OC)cc3)C2=O)cc1`: the growth in the assay on BT-549 breast is 5.02% (active); in the assay on MDA-MB-435 melanoma it was -30% (active); with SW-620 colon, -37.2% (active); in the assay on MCF7 breast it was 10.4%; in the assay with HCT-116 colon it was -68.2% (active); in the assay with HCC-2998 colon it was -82.3% (active).

Take `C#Cc1ccc(-n2c(/C=C/c3ccc4ccccc4n3)nc3ncccc3c2=O)cc1`: the growth in the assay on BT-549 breast was 5.21% (active); in the assay on MDA-MB-435 melanoma, -11.5% (active); in the assay with SW-620 colon it was -51% (active); with MCF7 breast, 6.42% (active); in the assay on HCT-116 colon, -25% (active); in the assay on HCC-2998 colon it was -75.3% (active).

For the compound `COc1cc(Nc2ncnc(Nc3ccc4c(n3)NC(=O)C(C)(C)O4)n2)cc(OC)c1OC`, the growth with BT-549 breast is 33.7%; in the assay on MDA-MB-435 melanoma, 16.6%; with SW-620 colon it was 32.9%; with MCF7 breast, 21.9%; in the assay on HCT-116 colon it was 24.2%.

Turning to `N=C(N)c1ccc(-c2ccc(-c3cccs3)s2)cc1`, the growth with BT-549 breast was 93.2%; in the assay on MDA-MB-435 melanoma, -85.9% (active); in the assay on SW-620 colon, -66.2% (active); in the assay on MCF7 breast, -79.4% (active); in the assay with HCT-116 colon it was -67.1% (active); in the assay on HCC-2998 colon it was -69.5% (active).

Regarding `COc1cc(NC(=O)CCSc2nc3ccc(Cl)cc3c(=O)n2Cc2ccccc2)cc(OC)c1OC`, the growth in the assay with BT-549 breast is 73%; with MDA-MB-435 melanoma it was 89%; with SW-620 colon, 86.2%; in the assay with MCF7 breast, 70%; in the assay with HCT-116 colon, 53%; with HCC-2998 colon, 100%.

Take `COc1ccc(/C=C2/CN(C(=O)c3ccc(C)cc3)C/C(=C\c3ccc(OC)cc3)C2=O)cc1`: the growth in the assay with BT-549 breast is 94%; in the assay with MDA-MB-435 melanoma, 41.3%; in the assay on SW-620 colon, 71.3%; in the assay with MCF7 breast, 32.8%; in the assay on HCT-116 colon it was -27% (active); in the assay on HCC-2998 colon, 71.3%.

Consider `O=C1/C(=C\c2ccccc2)CN(C(=O)c2ccccc2)C/C1=C\c1ccccc1`, for which the growth with BT-549 breast is 2.1% (active); in the assay on MDA-MB-435 melanoma, -49.6% (active); in the assay with SW-620 colon, -62.3% (active); in the assay on MCF7 breast it was -36.9% (active); with HCT-116 colon it was -81.4% (active).

For `COc1ccc(-c2nc(-c3nc4ccc(Cl)cc4[nH]3)c3ccccn23)cc1`, the growth in the assay with BT-549 breast was 42.9%; in the assay with MDA-MB-435 melanoma, 58.3%; in the assay on SW-620 colon it was 75.2%; with MCF7 breast, 41.5%; in the assay with HCT-116 colon, 4.9% (active); in the assay on HCC-2998 colon, 69.3%.

As to `CCC(=O)N1C/C(=C/c2ccc(OC)cc2)C(=O)/C(=C/c2ccc(OC)cc2)C1`, the growth with BT-549 breast was 13.2%; in the assay with MDA-MB-435 melanoma, -28.1% (active); in the assay on SW-620 colon, -50.1% (active); in the assay with MCF7 breast, -4.78% (active); in the assay with HCT-116 colon, -70.8% (active).

Take `COc1ccc(-c2ccc(-c3ccc(C(=N)N)cn3)o2)cc1`: the growth in the assay on BT-549 breast is 86.3%; in the assay on MDA-MB-435 melanoma, 26.4%; with SW-620 colon, 80.4%; in the assay on MCF7 breast it was 47.3%; with HCT-116 colon, 45.9%; with HCC-2998 colon, 29.1%.

In the case of `O=C1/C(=C\c2ccc(F)cc2)CN(C(=O)c2ccccc2F)C/C1=C\c1ccc(F)cc1`, the growth was -43.2% (active) in the assay with BT-549 breast; -47.4% (active) with MDA-MB-435 melanoma; -78.3% (active) in the assay on SW-620 colon; -72.1% (active) in the assay with MCF7 breast; -75% (active) in the assay with HCT-116 colon; -83.8% (active) in the assay on HCC-2998 colon.

For `N#CCCN1C/C(=C/c2ccc(Cl)cc2)C(=O)/C(=C/c2ccc(Cl)cc2)C1`, the growth in the assay on BT-549 breast is -24.5% (active); in the assay on MDA-MB-435 melanoma, -66.5% (active); in the assay with SW-620 colon, -48.4% (active); with MCF7 breast it was -10.2% (active); in the assay on HCT-116 colon it was -54.5% (active); in the assay on HCC-2998 colon, -84.6% (active).

Turning to `COc1cc(NC(=O)CCSc2nc3ccc(C)cc3c(=O)n2Cc2ccccc2)cc(OC)c1OC`, the growth in the assay on BT-549 breast is 95.5%; in the assay with MDA-MB-435 melanoma it was 92.1%; with SW-620 colon, 84.5%; in the assay with MCF7 breast, 77.6%; in the assay on HCT-116 colon it was 35%; with HCC-2998 colon, 112%.

Turning to `O=C1/C(=C\c2ccc(F)cc2)CN(C(=O)c2ccccc2)C/C1=C\c1ccc(F)cc1`, the growth in the assay with BT-549 breast is 34.9%; in the assay with MDA-MB-435 melanoma, -39.4% (active); in the assay with SW-620 colon, -44.4% (active); in the assay on MCF7 breast, 1.32% (active); with HCT-116 colon, -55.3% (active); in the assay on HCC-2998 colon, 16.4%.

In the case of `O=c1[nH]c2ccc(Cl)cc2c2ccccc12`, the growth in the assay on BT-549 breast is 100%; with MDA-MB-435 melanoma, 72.1%; with SW-620 colon, 102%; in the assay with MCF7 breast it was 93.1%; in the assay on HCT-116 colon, 38.4%; in the assay with HCC-2998 colon it was 52.4%. Further, the growth in the assay on KM12 colon was 65.2%.

Source of the values: PubChem BioAssay (NCI).
